# Screens as filed in PubChem BioAssay.
# Sampled rows, rich in hits. Any-hit rate of the full collection: about 10%.
# VDR inh – blocks the human vitamin D receptor; P11473; VDR-SRC2-3 peptide fluorescence polarization, 2 h; Potency, µM, hits mostly inhibitors; 400,000 tested, 0.93% active; AID 504847
# Target sequence (P11473 whole entry, looked up): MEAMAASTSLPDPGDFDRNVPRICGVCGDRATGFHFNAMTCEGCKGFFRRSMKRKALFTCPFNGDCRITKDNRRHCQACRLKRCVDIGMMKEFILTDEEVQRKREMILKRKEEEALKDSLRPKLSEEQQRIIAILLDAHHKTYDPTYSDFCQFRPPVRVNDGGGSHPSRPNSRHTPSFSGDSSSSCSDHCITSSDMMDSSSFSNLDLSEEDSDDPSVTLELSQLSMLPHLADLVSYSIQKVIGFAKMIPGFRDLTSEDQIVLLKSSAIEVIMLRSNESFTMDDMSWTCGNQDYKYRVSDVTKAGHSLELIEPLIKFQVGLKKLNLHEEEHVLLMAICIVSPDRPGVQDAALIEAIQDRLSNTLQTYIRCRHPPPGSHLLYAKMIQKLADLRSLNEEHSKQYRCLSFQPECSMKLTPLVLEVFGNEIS
#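 Fluorescence polarization assay measuring small-molecule disruption of VDR binding to the coregulator peptide SRC2-3. Compounds were pin-transferred (23 nl) into the reagent mix and incubated 2 h at room temperature before reading.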
# PLK1 PBD block – PLK1 (human) polo-box domain binding inhibition | P53350 | Plk1 PBD binding of FITC phosphopeptide, fluorescence polarization | Potency, µM, actives largely listed as inhibitors | 360,000 tested, 2.8% active; further: series mostly up to about 57 µM; nearly all actives have a fitted effect of over 65% in size
# Mm-Cpn inhibitor – blocks the Methanococcus maripaludis chaperonin Mm-Cpn | purified Mm-Cpn ATPase, ADP Transcreener TR-FRET | Potency, µM (top dose mostly 76.9 µM), actives largely listed as inhibitors | 330,000 tested, 0.031% active; further: nearly all actives have a fitted effect of over 80% in size
#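 Quantitative HTS used 25 nM Mm-CPN and 10 uM ATP in magnesium/KCl Tris buffer, pH 7.4, with 1 mM DTT. Hydrolysis ran 30 min at 37°C; ADP was read by HTRF.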
# Sfp inh – blocks B. subtilis Sfp PPTase activity | Q9F4F7 | Biochemical Sfp PPTase activity, qHTS | Potency, µM, actives largely listed as inhibitors | 310,000 tested, 3.5% active;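 further: the enzyme is Sfp with the accession as filed and its product quenches rhodamine fluorescence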
#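 Fluorescence-quenching assay: 15 nM Sfp-PPTase preincubated 15 min at room temperature with compound, then 5 uM rhodamine-CoA and 12.5 uM BHQ-2-labelled YbbR peptide added. Fluorescence (ex 525/em 598 nm) read at start and after 30 min; difference gives rate.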
# CCT chaperon mod – cytosolic chaperonin activity modulation | purified chaperonin ATPase assay, HTRF ADP detection, 30 min | 360,000 tested, 0.3% active | AID 651819 | activity change, % (no concentration beside the values), hits read low; in the data active means activity change below about -30%
#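 Nucleotide hydrolysis assay: TRiC at 20–40 nM final (set by batch activity) with 10 uM ATP, 30 min at 37 °C, in presence of 76 uM compound. Detection by competitive ADP HTRF, 30 min ambient.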
# G9a block – inhibitors of human histone lysine methyltransferase G9a. Q96KQ7. G9a H3K9 monomethylation, AlphaScreen, 2 h. 350,000 tested, 8.8% active. Potency, µM (top dose mostly 102 µM), hits mostly inhibitors; further: nearly all actives have a fitted effect of over 75% in size
# Target sequence (Q96KQ7 913-1193 limits assumed): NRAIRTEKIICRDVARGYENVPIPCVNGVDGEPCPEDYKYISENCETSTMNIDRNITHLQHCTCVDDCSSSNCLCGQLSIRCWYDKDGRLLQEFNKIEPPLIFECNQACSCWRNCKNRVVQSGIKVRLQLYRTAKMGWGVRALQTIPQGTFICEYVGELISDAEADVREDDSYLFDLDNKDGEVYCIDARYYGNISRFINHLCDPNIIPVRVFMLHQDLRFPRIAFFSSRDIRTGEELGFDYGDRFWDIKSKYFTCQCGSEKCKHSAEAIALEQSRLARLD
#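 Chemiluminescent proximity detection of H3K9 monomethylation, read after 10 min bead incubation in the dark. Reaction: 20 nM G9a, 500 nM biotin-H3K9 peptide, 20 uM SAM cofactor, 2 h, room temperature, following 15 min enzyme-compound preincubation.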
# Hits are given with their value; i = inactive; ? = inconclusive; nt = not tested or not shown; [ ] = remark or other dose. Unless noted, the call rests on the fitted dose curve; in most records, active means well fitted curve in the direction sought with a large enough effect; inconclusive means small, poorly fitted or top-dose-only effect, or another doubt; inactive means no such curve, though single readings can be large; an effect the other way counts as inactive or inconclusive.
SMILES,VDR inh,PLK1 PBD block,Mm-Cpn inhibitor,Sfp inh,CCT chaperon mod,G9a block
N#Cc1cccc(NC(=O)N2CCC3(CC2)CCN(C(=O)c2cnccn2)CC3)c1,i,nt,nt,i,nt,i[12.7 µM]
COc1ccc(Cn2c(C(=O)O)c(CNCCc3ccccc3Cl)c3ccc(C)cc32)cc1,i,nt,nt,nt,nt,?
COc1ccc(N2C(=O)c3ccccc3NC2c2ccc(OC)c(COc3ccccn3)c2)cc1 (stereo not drawn),i,i,i,i,i,i
COc1ccc(OC)c(NC(=O)N2c3ccccc3Sc3ccccc32)c1,i,nt,nt,nt,nt,?
Cn1nc(C(=O)OCc2ccc(F)cc2)c2ccccc2c1=O,i,i,i,i,-37,i
COc1cccc(CC(=O)Nc2ccc(S(=O)(=O)Nc3nc(C)cc(C)n3)cc2)c1,?,13.4µM,i,i,i,i
Cc1cc(C)c2c(CC(=O)N(Cc3ccc(N(C)C)cc3)Cc3ccco3)coc2c1,i,nt,nt,nt,nt,11.2µM
N#Cc1c(NC(=O)c2cnccn2)sc2c1CCCC2,i,26.7µM,i,25.1µM,i,?
Cc1ccc(NS(=O)(=O)c2ccc3c(c2)[C@H]2C=CC[C@H]2[C@@H](c2ccc(F)cc2)N3)cc1C,i,nt,nt,nt,nt,5.62µM
Cc1cccc(-c2nc3c4ccccc4nc(NCc4ccc(Cl)cc4)n3n2)c1,i,nt,nt,nt,nt,i
CC(=O)OC1CC2C(C)(C)C(=O)CC[C@]2(C)C2CC[C@@]3(C)C(c4ccoc4)OC(=O)C4OC43[C@]12C (stereo partly drawn),?,nt,nt,i,nt,nt
Cc1ccc(-c2nnc(Nc3ccc(Br)cc3)c3ccccc23)cc1S(=O)(=O)NCC1CCCO1 (stereo not drawn),i,nt,nt,nt,nt,i
Cc1ccc(-n2ncc(C(=O)NCc3ccccn3)c2C2CCN(C(=O)OC(C)(C)C)CC2)cc1C,i,nt,nt,nt,nt,i
COc1ccc(NC(=O)CC2C(=O)NCCN2C(=O)c2ccc(N(C)C)cc2)cc1 (stereo not drawn),i,i,i,i,-50,i
CC(C)(C)NS(=O)(=O)c1ccc2nc(NC(=O)c3cccnc3)sc2c1,i,nt,nt,nt,nt,i
C/C(=N/NS(=O)(=O)c1cc(C)ccc1C)c1ccncc1,?,15µM,i,i,i,40µM
Cc1ccc(-n2nc3ccc(N)cc3n2)cc1Cl,i,i,i,i,i,45µM
CC(=O)Nc1ccc(S(=O)(=O)NCc2ccc(C)n2C)cc1,i,i,i,i,i,39.8µM
CCOC(=O)N1CCN(C(=O)c2ccc(Cn3c(=S)[nH]c4cc5c(cc4c3=O)OCO5)cc2)CC1,i,i,i,i,i,7.1µM
CSc1nnc(-c2sc3cc(C(F)(F)F)cnc3c2-c2ccccn2)n1C,i,i,i,i,i,i
CN(C)c1ccc(/C=c2\sc3nc(-c4ccccc4)nn3c2=O)cc1,nt,nt,i,i,nt,i[12.7 µM]
CCCN(CCC)CCNC(=O)c1cc(Sc2ccc(Cl)cc2)nc2ccccc12,i,nt,nt,nt,nt,i
COc1ccc(C(=O)Nc2cccc(OC(=O)c3ccc(C)c(C)c3)c2)cc1,i,i,i,i,i,nt
CCOC(=O)c1c(-c2ccccc2)csc1NC(=O)c1cc(-c2cccc(Cl)c2)on1,?,nt,nt,nt,nt,8.91µM
COC(=O)c1oc2c(c1C)C(=O)CCC2,i,i,i,i,i,i
SMILES,VDR inh,PLK1 PBD block,Mm-Cpn inhibitor,Sfp inh,CCT chaperon mod,G9a block
O=C1CC(c2ccco2)=Nc2ccccc2N1,i,i,i,50µM,i,?
CCOC(=O)c1c(NC(C)=O)sc2c(O)c(Br)cc(Br)c12,i,i,i,35.5µM,i,?
CCOC(=O)c1ccc(N=c2sc(C(=O)OC)cc(=O)n2Cc2ccco2)cc1,?,i,i,i,i,40µM
Cc1ccc(CNC(=O)C(=O)NCC(c2cccs2)S(=O)(=O)c2cccs2)cc1 (stereo not drawn),i,nt,nt,nt,nt,i
COc1ccccc1NC(=O)CSc1nc2sc(C)c(C)c2c(=O)n1C,i,i,i,?,i,i
CCCN=C(C)c1c(-c2ccccc2)[nH]n(-c2nc3ccccc3s2)c1=O,i,i,i,i,i,?
CC(C)(C)c1ccc(OCCNC(=S)Nc2ccccc2)cc1,i,i,?,i,i,i[12.7 µM]
COc1cc(/C=C/C(=O)OCC(=O)NC2CC2)cc(S(=O)(=O)N2CCc3ccccc32)c1OC,i,i,i,i,i,56µM
COc1cc(/C=C(\C#N)C(=O)Nc2ccc(C(=O)O)cc2)ccc1OC(=O)c1cccc(F)c1,?,24µM,i,?,i,nt
Cn1c(=O)[nH]c(=O)c2c1nc(N/N=C/C(Br)=C/c1ccccc1)n2CCO,i,?,i,56µM,i,nt
Nc1cc(N)cc(-c2nc3ccccc3[nH]2)c1,i,i,i,i,i,22µM
O=C(CC(Sc1ccc(Br)cc1)C(=O)O)c1ccc(Br)cc1 (stereo not drawn),nt,nt,i,35.5µM,nt,25.1µM
Cc1nn(C)cc1CN(C)C(=O)c1cc2nc(-c3ccco3)cc(C(F)(F)F)n2n1,i,i,i,35µM,i,?
C/C(O)=C(/C#N)c1nc2ccccc2[nH]1,i,i,i,i,i,10µM
COc1cccc(N2CCN(C(=O)c3ccc(CS(=O)c4cccc(Cl)c4)o3)CC2)c1 (stereo not drawn),i,nt,nt,nt,nt,i
CCCN1Cc2cccc(C(=O)Nc3ccc(C(C)=O)cc3)c2C1=O,i,nt,nt,nt,nt,i
CC1CCCC/C1=N/Nc1ccc([N+](=O)[O-])cc1[N+](=O)[O-] (stereo not drawn),i,i,i,i,i,35µM
O=C1N=C(N2CCOCC2)S/C1=C1\C(=O)N(Cc2ccccc2)c2ccc(Br)cc21,nt,nt,i,i,nt,?
CC1(C)CC(=O)C(C(C2=C(O)CC(C)(C)CC2=O)c2ccc([N+](=O)[O-])cc2)C(=O)C1 (stereo not drawn),?,i,i,18µM,i,32µM
Cc1cc(C)nc(NS(=O)(=O)c2ccc(NC(=O)C3(c4ccccc4)CCCC3)cc2)n1,i,i,i,i,i,56.2µM
CN1CCN(CC(C)(C)NS(=O)(=O)c2ccccc2)CC1,i,i,i,nt,i,nt
O=C(CCc1nc2ccccc2c(=O)[nH]1)OCC(=O)N1CCc2ccccc21,i,i,i,i,i,i
COc1ccccc1C(=O)NCCNC(=O)c1ccco1,i,26.7µM,i,i,i,i
O=C(NCO)c1cccnc1,i,i,nt,i,i,nt
Cc1cc(C)cc(S(=O)(=O)c2cnc3ccccc3n2)c1,40µM,3.8µM,i,i,i,i
CCc1ccc(C2NC(C(=O)O)CS2)cc1 (stereo not drawn),nt,nt,i,i,nt,3.55µM
